Structures are written as SMILES. Values without a mark were called inactive. The source made the active and inactive calls.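 How the source made its calls: active means calcium response above 60% of the acetylcholine maximum at human M5, as a positive modulator; inactive means the rest.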

Chain of Muscarinic acetylcholine receptor M5 (Homo sapiens) (P08912 whole entry, looked up): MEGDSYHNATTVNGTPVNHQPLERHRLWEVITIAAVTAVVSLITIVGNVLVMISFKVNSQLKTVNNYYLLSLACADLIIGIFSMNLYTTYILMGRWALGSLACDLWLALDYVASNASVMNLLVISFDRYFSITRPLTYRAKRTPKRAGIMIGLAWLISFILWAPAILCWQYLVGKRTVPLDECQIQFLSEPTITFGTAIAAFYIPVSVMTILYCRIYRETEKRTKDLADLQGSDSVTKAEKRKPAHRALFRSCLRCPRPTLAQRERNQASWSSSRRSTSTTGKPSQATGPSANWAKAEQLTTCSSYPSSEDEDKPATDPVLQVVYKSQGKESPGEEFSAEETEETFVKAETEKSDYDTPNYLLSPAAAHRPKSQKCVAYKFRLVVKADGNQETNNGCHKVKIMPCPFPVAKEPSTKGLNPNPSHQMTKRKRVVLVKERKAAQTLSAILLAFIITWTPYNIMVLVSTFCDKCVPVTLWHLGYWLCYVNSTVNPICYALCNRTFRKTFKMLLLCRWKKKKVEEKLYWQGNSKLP

The test addresses Muscarinic acetylcholine receptor M5 (Homo sapiens) (UniProt P08912). The test is described as follows: potentiators of ACh response at human M5 – cell-based, single concentration, CHO-K1 hM5, calcium flux (AID 743100). Conditions: CHO-K1 hM5, Fluo-4 calcium flux, ACh EC20, hits give high values; at 10 µM unless noted. On the technique in general: Calcium assays in cells follow changes in intracellular calcium, usually with a dye or a luminescent sensor.
With `CCN(Cc1ccccc1C)C(=O)C1CCN(S(=O)(=O)c2ccc3cn[nH]c3c2)CC1`, the % ACh max response was 85.1% (active).
As for `CCN(Cc1ccccc1)C(=O)C1CCN(S(=O)(=O)c2cccnc2)CC1`, the figure is 34.5%; as for `[2H]C([2H])(C)N(C(=O)C1CCN(S(=O)(=O)c2ccc3cn[nH]c3c2)CC1)[C@H](C)c1ccccc1`, 94.6% (active).
Under `CCN(Cc1ccccc1C(F)(F)F)C(=O)C1CCN(S(=O)(=O)c2ccc3[nH]ncc3c2)CC1` stands 90.2% (active); under `CCN(Cc1ccccc1)C(=O)C1CCN(S(=O)(=O)c2cccc(Cl)c2)CC1`, 65.3% [at 30 µM] (active); under `CCN(Cc1ccccc1)C(=O)C1CCN(S(=O)(=O)c2ccc(C(F)(F)F)nc2)CC1`, 56.9% [at 30 µM].
As to `CCN(C(=O)C1CCN(S(=O)(=O)c2ccc(OC)cc2)CC1)[C@H](C)c1ccccc1`, the % ACh max response was 91.8% [at 30 µM] (active).
Turning to `CCN(Cc1cccc(F)c1)C(=O)C1CCN(S(=O)(=O)c2ccc3cn[nH]c3c2)CC1`, the % ACh max response was 84.8% (active).
As for `CCN(CC1CCN(S(=O)(=O)c2ccc3c(c2)OCCO3)CC1)C(=O)c1ccccc1`, the figure is 11.3%; as for `CCN(C(=O)C1CCN(S(=O)(=O)c2ccc(-n3cccn3)cc2)CC1)[C@H](C)c1ccccc1C(F)(F)F`, 22.7%; as for `COc1ccc(S(=O)(=O)N2CCC(C(=O)N(C)Cc3ccccc3)CC2)cc1`, 64.5% [at 30 µM] (active).
Under `CCN(Cc1cccnc1)C(=O)C1CCN(S(=O)(=O)c2ccc3cn[nH]c3c2)CC1` stands 19.8%.
For `CCN(Cc1ccccc1)C(=O)C1CCN(S(=O)(=O)c2ccc(OC)nc2)CC1`, the % ACh max response is 62.5% [at 30 µM] (active).
As for `CCN(Cc1cccc(C)c1)C(=O)C1CCN(S(=O)(=O)c2ccc3cn[nH]c3c2)CC1`, the % ACh max response is 85.8% (active).
Under `CCN(Cc1ccccc1)C(=O)C1CCN(S(=O)(=O)c2ccc(C(C)C)cc2)CC1` stands 66.7% [at 30 µM] (active); under `CCN(Cc1ccccc1)C(=O)C1CCN(S(=O)(=O)c2ccccc2Cl)CC1`, 33.6% [at 30 µM].
Under `CCN(Cc1ccccc1)C(=O)C1CCN(S(=O)(=O)c2ccc3nn(C)cc3c2)CC1` stands 51.4%; under `CCN(CC1CCN(S(=O)(=O)c2ccc(OC(F)(F)F)cc2)CC1)C(=O)c1ccccc1`, 10.5%; under `CCN(Cc1ccccc1)C(=O)C1CCN(S(=O)(=O)c2ccccc2OC(F)(F)F)CC1`, 17.5% [at 30 µM].

For the origin of these results see PubChem BioAssay AID743100 (Vanderbilt Specialized Chemistry Center, 2013).
